Reference: PubChem BioAssay (NCATS)
Results filed as inconclusive are left out. Entries that show only a call come without a potency. Unmarked numbers belong to inactive results. Activity calls are given as the source filed them. The call rests on the fitted dose curve; in most records, active means well fitted curve in the direction sought with a large enough effect; inconclusive means small, poorly fitted or top-dose-only effect, or another doubt; inactive means no such curve, though single readings can be large; an effect the other way counts as inactive or inconclusive.

What was measured:
[1] = biological target: Calcium and integrin-binding protein 1 (Homo sapiens) (UniProt Q99828); test: Primary qHTS for Identification of Calcium Integrin Binding Protein 1 (CIB1) Competitor (AID 1508620);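 further: GST tagged CIB1 binding a fluorescein labelled alphaIIb integrin peptide tracer; top concentration of the series differs between compounds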
Chain of Calcium and integrin-binding protein 1 (Homo sapiens) (Q99828 whole entry, looked up): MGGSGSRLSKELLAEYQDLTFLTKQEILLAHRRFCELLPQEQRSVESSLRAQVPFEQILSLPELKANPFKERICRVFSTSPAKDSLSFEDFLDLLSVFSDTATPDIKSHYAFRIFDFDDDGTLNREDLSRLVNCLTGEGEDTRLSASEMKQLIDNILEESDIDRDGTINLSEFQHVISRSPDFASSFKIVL
In short: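 Fluorescence polarization competition: CIB1-GST (1 uM final) preincubated with compound 15 min at room temperature, then FITC-labeled alphaIIb peptide (100 nM final) added for another 15 min. Polarization read at Ex 480/Em 540.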

[2] = Primary qHTS for inhibitors of nuclear receptor binding SET domain protein 2 (NSD2) in an isogenic RCH-ACV NSD2 p.E1099K mutant (9B) (AID 1645876); further: nearly all actives have a fitted effect of over 70% in size; further: potency means the concentration at half of the fitted maximal effect
[3] = Primary qHTS for inhibitors of nuclear receptor binding SET domain protein 2 (NSD2) in an RCH-ACV wild type WT cells (2C) (AID 1645877); further: nearly all actives have a fitted effect of over 70% in size; further: potency means the concentration at half of the fitted maximal effect

Row | Structure (SMILES) | Potency [1] | Potency [2] | Potency [3] | activity change, negative = viability loss [2] | activity change, negative = cell killing [3]
1 | O=C(CC1C(=O)Nc2ccccc21)OC[C@H]1O[C@@H](OCCc2ccc(O)cc2)[C@H](O)[C@@H](O)[C@@H]1O (stereo partly specified) | inactive | inactive | inactive | – | –
2 | CC(=O)CC1CCC(C(C)C(=O)OCC(O)CO)O1 (stereo unspecified) | inactive | inactive | inactive | – | –
3 | CC12CCC(C(OC3OC(COC4OCC(O)(CO)C4O)C(O)C(O)C3O)C1)C(C)(C)O2 (stereo unspecified) | inactive | inactive | inactive | – | –
4 | O=C(O)C(O[C@@H]1O[C@H](CO[C@@H]2O[C@H](CO)[C@@H](O)[C@H](O)[C@H]2O)[C@@H](O)[C@H](O)[C@H]1O)c1ccccc1 (stereo partly specified) | inactive | inactive | inactive | – | –
5 | COc1ccc(C(O)C(C)OC2OC(CO)C(O)C(O)C2O)cc1 (stereo unspecified) | inactive | inactive | inactive | – | –
6 | O=C(Nc1ccn[nH]1)c1c(F)cccc1F | inactive | inactive | inactive | – | –
7 | COC(=O)C[C@H]1[C@]2(C)C3=C(C)[C@H](c4ccoc4)C[C@H]3O[C@@H]2[C@H](OC(C)=O)C2[C@](C)(C(=O)OC)C=CC(=O)[C@@]21C (stereo partly specified) | inactive | inactive | inactive | – | –
8 | C=C(C)C(=O)OC1C(OC(C)=O)/C(C=O)=C\CC/C(CO)=C/C2OC(=O)C(=C)C21 (stereo unspecified) | inactive | 3.17 µM (active) | 1.42 µM (active) | – | –
9 | Nc1nc2c(c(=O)[nH]1)C[C@@H](CCc1ccc(C(=O)N[C@@H](CCC(=O)O)C(=O)O)cc1)CN2 | inactive | 0.0115 µM (active) | 0.0092 µM (active) | – | –
10 | Cc1nc(Nc2n[nH]c3c2CN(C(=O)NC(CN(C)C)c2ccccc2)C3(C)C)c2sccc2n1 (stereo unspecified) | inactive | 0.0065 µM (active) | 0.0052 µM (active) | – | –
11 | C[C@@H]1C(=O)O[C@H]2[C@@H](O)C34[C@H]5C[C@@H](C(C)(C)C)C36[C@@H](OC(=O)[C@@H]6O)O[C@@]4(C(=O)O5)[C@@]12O (stereo partly specified) | inactive | inactive | inactive | – | –
12 | CC(Nc1ncnc2nc[nH]c12)c1cc2cccc(Cl)c2c(=O)n1-c1ccccc1 (stereo unspecified) | inactive | 0.332 µM (active) | 0.468 µM (active) | – | –
13 | CC1(C)CCC[C@@]2(C)C1[C@H](OC(=O)/C=C/C=C/C(=O)O)C=C1COC(=O)[C@@]12O (stereo partly specified) | inactive | inactive | inactive | – | –
14 | CC12CCC3c4ccc(O)cc4CCC3C1CC(OC1OC(C(=O)O)C(O)C(O)C1O)C2O (stereo unspecified) | inactive | inactive | inactive | – | –
15 | CC1(C)CC[C@]2(C(=O)O)[C@H](O)C[C@]3(C)C(=CCC4[C@@]5(C)CC[C@H](O[C@@H]6O[C@H](CO[C@@H]7OC[C@H](O)[C@H](O)[C@H]7O[C@@H]7OC[C@@H](O)[C@H](O)[C@H]7O)[C@@H](O)[C@H](O)[C@H]6O[C@@H]6O[C@H](CO)[C@@H](O)[C@H](O)[C@H]6O)C(C)(C)C5CC[C@]43C)[C@@H]2C1 (stereo partly specified) | inactive | – | – | -4.67% [at 9.23 µM] | -6.47% [at 9.23 µM]
16 | CC(=O)C1=C(C)N(c2cccc(C(F)(F)F)c2)C(=O)N[C@H]1c1ccc(C#N)nc1 | inactive | – | – | -10.2% [at 9.23 µM] | -17.1% [at 9.23 µM]
17 | Cc1ccccc1CN1C2=NCCN2C(=O)C2=C1CCN(Cc1ccccc1)C2 | inactive | inactive | inactive | – | –
18 | CC1CCC2(C(=O)O)CCC3(C)C(=CCC4C5(C)CCC(O)C(C)(CO)C5CCC43C)C2C1(C)O (stereo unspecified) | inactive | inactive | inactive | – | –
19 | CC(=O)O[C@H]1[C@@H](O)[C@H](O[C@H]2[C@@H]3C=CO[C@@H](O[C@H]4O[C@@H](CO)[C@H](O)[C@@H](O)[C@@H]4O)[C@@H]3[C@@]3(CO)O[C@@H]23)O[C@@H](C)[C@@H]1OC(=O)/C=C/c1ccccc1 | inactive | inactive | inactive | – | –
20 | O=C(O)c1cn(C2CC2)c2cc(N3C[C@@H]4C[C@H]3CN4)c(F)cc2c1=O | inactive | inactive | inactive | – | –
21 | COCCOc1cnc2ccn([C@H](C)c3nnc4c(F)cc(-c5cnn(C)c5)cn34)c(=O)c2c1 | inactive | inactive | inactive | – | –
22 | C=CC1(C)C=C2C(=O)OC(=O)C3=C(CCCC3(C)C)C2(O)CC1 (stereo unspecified) | inactive | inactive | inactive | – | –
23 | C[C@@H]1N[C@H]2N(C1=O)c1ccccc1[C@@]2(O)C[C@@H]1C(=O)N[C@@H](C)c2nc3ccccc3c(=O)n21 | inactive | inactive | inactive | – | –
24 | CO/N=C(/C(=O)N[C@@H]1C(=O)N2C(C(=O)O)=C(Cn3ccc(=N)n3CCO)CS[C@H]12)c1csc(N)n1 | inactive | inactive | inactive | – | –
25 | CC(C)(O)c1ccc2c(c1)C(O)C[C@H]1[C@](C)(C(=O)O)CCC[C@]21C (stereo partly specified) | inactive | inactive | inactive | – | –
26 | NCc1c[nH]c(=S)n1[C@@H]1CCc2c(F)cc(F)cc2C1 | inactive | inactive | inactive | – | –
27 | CC1CC[C@]2(C(=O)O)CC[C@]3(C(=O)O)C(=CCC4[C@@]5(C)CC[C@H](O[C@@H]6O[C@H](CO)[C@@H](O)[C@H](O)[C@H]6O)C(C)(C)C5CC[C@]43C)C2C1C (stereo partly specified) | inactive | inactive | inactive | – | –
